An excerpt weighted towards active compounds, which were near 1.3% of everything screened.
NCOA3 inh: human NCOA3 inhibition | AID 588352 | 360,000 compounds, 0.17% hits | inhibition, % at 3.6 µM | HEK293 GAL4-SRC3 luciferase reporter, luminescence | Q9Y6Q9;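 active = inhibition above a per-campaign cutoff, the mean of all compounds plus 3 SD, cut at about 60% in these data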;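 note: 0% = DMSO-treated cells and 100% = gossypol-treated cells at 36 µM; higher means less SRC3-driven luciferase light from the GAL4 reporter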
NCOA2 inhibitor: human SRC2 (NCOA2) inhibition. Q15596. HEK293 GAL4-SRC2 luciferase reporter, luminescence. inhibition, % at 9 µM. 370,000 compounds, 0.17% hits. AID 651957;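 active = inhibition above the mean inhibition of all tested compounds plus 3 SD, set per campaign, cut at about 52% in these data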;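 note: 0% = DMSO treated cells and 100% = cells given Gossypol at 36 µM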
Gli-Sufu antag: blocks Gli-Sufu signaling in a luciferase reporter; Sufu-KO-LIGHT fibroblasts, Gli luciferase reporter luminescence; inhibition, % at 5 µM; 340,000 compounds, 0.74% hits; AID 588413;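 active = inhibition above about 55%, limit read from the data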;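 note: 0% = DMSO-treated cells and 100% = wells with medium but no cells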
NR2F2 inh: inhibitors of human COUP-TFII (NR2F2); P24468; HEK293T NGFI-A luciferase reporter, luminescence; inhibition, % at 8.6 µM; 370,000 compounds, 0.7% hits;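 active = inhibition above a per-plate cutoff, mean inhibition of test wells between control levels plus 3 SD, cut at about 38% in these data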;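 note: cells cotransfected with COUP-TFII expression vector driving the NGFI-A reporter; 0% = median of COUP-TF2 test wells and 100% = reporter-only cells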
SRC1 inh: human NCOA1 inhibition. AID 588354. inhibition, % at 3.6 µM. Q15788. HEK293 GAL4-SRC1 luciferase reporter, luminescence. 360,000 compounds, 0.12% hits;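 active = inhibition above the campaign mean plus 3 SD, with each screening campaign given its own cutoff, cut at about 60% in these data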;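 note: 0% = DMSO treated cells and 100% = gossypol at 36 µM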
NR5A2 inv ag: inverse agonists of human LRH-1 (NR5A2); O00482; 360,000 compounds, 0.13% hits; HEK293T StAR-luciferase reporter, LRH-1 transfected, 24 h; inhibition, % at 3.6 µM; AID 602396;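 active = inhibition above the mean inhibition of all tested compounds plus 3 SD, cut at about 73% in these data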;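 note: 0% = DMSO wells and 100% = reporter-only cells lacking LRH-1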
Gal4-VP16 ctr: counter-screen for COUP-TFII antagonists: inhibitors of VP16. shares compounds with NR2F2 inh. HEK293 Gal4-VP16 luciferase reporter, luminescence. inhibition, % at 8.5 µM. 2,500 compounds, 25% hits; in the data active = inhibition above about 13%
COUP-TFII conf: confirmation of human COUP-TFII (NR2F2) inhibitors; 2,500 compounds, 45% hits; HEK293 NGFI-A luciferase reporter, luminescence; inhibition, % at 8.5 µM; AID 687008; shares compounds with NR2F2 inh;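 active = mean inhibition over three repeats above a set limit taken from the earlier primary screen, cut at about 38% in these data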;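 note: 100% = cells given the luciferase reporter alone without the COUP-TF2 vector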
Starred values were filed as active, the others as inactive.

Results for Cc1ccccc1-n1ncc2c(SCC(=O)NC3CCCC3)ncnc21 ?
NCOA3 inh: 22; NCOA2 inhibitor: 27; Gli-Sufu antag: 22; NR2F2 inh: 46*; SRC1 inh: 3; NR5A2 inv ag: 29; Gal4-VP16 ctr: -6; COUP-TFII conf: 24

How did O=C(/C=C/c1ccc(Cl)cc1)Nc1ccc(CN2CCOCC2)cc1 do in these assays?
NCOA3 inh: 14; NCOA2 inhibitor: -49; Gli-Sufu antag: 20; NR2F2 inh: 57*; SRC1 inh: -14; NR5A2 inv ag: 11; Gal4-VP16 ctr: -3; COUP-TFII conf: 32

Results for CC[C@@H]1CCC[C@@H](O)[C@@H](C)C(=O)O[C@H](C)[C@@H](C)C/C=C(C)/C(OC)=C\C(=O)N(C)C([C@@H](C)CC)C(=O)N(C)[C@@H](C(C)C)C(=O)N(C)[C@@H](COC)C(=O)N2CCC[C@H]2C(=O)N(C)[C@@H](C(C)C)C(=O)N2CCC[C@H]2C(=O)O1 (stereo partly drawn) ?
NCOA3 inh: 84*; NCOA2 inhibitor: -7; NR2F2 inh: 83*; SRC1 inh: 78*; NR5A2 inv ag: 98*; Gal4-VP16 ctr: 14*; COUP-TFII conf: 82*

Results for O=C(Oc1ccc(/C=N/Nc2ccccc2)cc1)c1ccccc1 ?
NCOA3 inh: -6; NCOA2 inhibitor: 5; Gli-Sufu antag: -1; NR2F2 inh: -6; SRC1 inh: 0; NR5A2 inv ag: 0

Results for Cc1ccc(S(=O)(=O)N2CCCCC2)cc1NC(=O)c1ccc2c(=O)n3c(nc2c1)CCCCC3 ?
NCOA2 inhibitor: 9; NR2F2 inh: 43*; Gal4-VP16 ctr: -3; COUP-TFII conf: 14

What do the screens show for `Cc1ccc(NC(=O)N2CC(C)OC(C)C2)cc1[N+](=O)[O-]` (stereo not drawn)?
NCOA2 inhibitor: -21; NR2F2 inh: 2

How did CN1/C(=C\C(=O)COC(=O)CN2C(=O)C3CC=CCC3C2=O)C(C)(C)c2ccccc21 (stereo not drawn) do in these assays?
NCOA3 inh: 12; NCOA2 inhibitor: 4; Gli-Sufu antag: 9; NR2F2 inh: -17; SRC1 inh: -4; NR5A2 inv ag: 7

What do the screens show for `NC1=C(Br)C(=O)c2ncccc2C1=O`?
NCOA3 inh: 88*; NCOA2 inhibitor: 75*; Gli-Sufu antag: 85*; NR2F2 inh: 81*; SRC1 inh: 83*; NR5A2 inv ag: 95*; Gal4-VP16 ctr: 92*; COUP-TFII conf: 93*

What do the screens show for `CCOC(=O)C1=CN(Cc2ccco2)S(=O)(=O)N(C)C1c1cccc(OC)c1` (stereo not drawn)?
NCOA3 inh: 8; NCOA2 inhibitor: 8; Gli-Sufu antag: 3; NR2F2 inh: 10; SRC1 inh: -2; NR5A2 inv ag: -1

What do the screens show for `O=C(CSCCc1ccccn1)Nc1ccc(Br)cn1`?
NCOA3 inh: -28; NCOA2 inhibitor: -10; Gli-Sufu antag: -4; NR2F2 inh: -2; SRC1 inh: -24; NR5A2 inv ag: -9

How did O=C(OCCC12CC3CC(CC(C3)C1)C2)c1ccc(NCc2cc(O)ccc2O)cc1 do in these assays?
NCOA3 inh: 74*; NCOA2 inhibitor: 94*; Gli-Sufu antag: 82*; NR2F2 inh: 90*; SRC1 inh: 56; NR5A2 inv ag: 52; Gal4-VP16 ctr: 78*; COUP-TFII conf: 101*

What do the screens show for `O=C1CSc2ccc(C(=O)N3CCCC(C(=O)N4CCOCC4)C3)cc2N1` (stereo not drawn)?
NCOA2 inhibitor: -28; NR2F2 inh: 2

What do the screens show for `c1ccc2c(c1)ccc1ccccc12`?
NCOA3 inh: -8; NCOA2 inhibitor: 8; Gli-Sufu antag: 1; NR2F2 inh: -6; SRC1 inh: -12; NR5A2 inv ag: -10

What do the screens show for `O=C(NC1CCCCC1)c1ccc(S(=O)(=O)NCc2ccco2)cc1`?
NCOA3 inh: 12; NCOA2 inhibitor: -30; Gli-Sufu antag: 4; NR2F2 inh: 6; SRC1 inh: -5; NR5A2 inv ag: 13

Results for COc1ccc(NC(=O)C2Cc3c(-c4cccc(C(C)=O)c4)ccnc3O2)cc1OC (stereo not drawn) ?
NCOA3 inh: 7; NCOA2 inhibitor: 19; NR2F2 inh: 75*; SRC1 inh: 29; NR5A2 inv ag: 55; Gal4-VP16 ctr: 10; COUP-TFII conf: 49*

What do the screens show for `COc1ccc(C2SCC(=O)N2CCc2ccc(OC)c(OC)c2)cc1` (stereo not drawn)?
NCOA3 inh: 27; NCOA2 inhibitor: 19; Gli-Sufu antag: 6; NR2F2 inh: 43*; SRC1 inh: 11; NR5A2 inv ag: 26; Gal4-VP16 ctr: -3; COUP-TFII conf: 19

Results for CC(C)(C)c1ccc(-c2cn(C[C@H](Cc3ccccc3)n3c(=O)c4ccccc4n3Cc3ccccc3)nn2)cc1 ?
NCOA2 inhibitor: 9; NR2F2 inh: 12

Results for COc1ccc(OCC(=O)Nc2ccc(N3CCN(C(=O)c4ccccc4)CC3)c(Cl)c2)cc1 ?
NCOA3 inh: 32; NCOA2 inhibitor: 25; Gli-Sufu antag: 36; NR2F2 inh: 59*; SRC1 inh: 9; NR5A2 inv ag: 33; Gal4-VP16 ctr: -7; COUP-TFII conf: 31

How did S=C(Nc1ccc(Nc2ccccc2)cc1)Nc1ccccn1 do in these assays?
NCOA3 inh: 18; NCOA2 inhibitor: -24; Gli-Sufu antag: 35; NR2F2 inh: 39*; SRC1 inh: -21; NR5A2 inv ag: 8; Gal4-VP16 ctr: -30; COUP-TFII conf: 16

Results for COC(=O)c1ccc(/C=C2/SC(=S)N(CCCC(=O)Nc3ccc(O)cc3)C2=O)cc1 ?
NCOA3 inh: 9; NCOA2 inhibitor: 36; Gli-Sufu antag: 19; NR2F2 inh: 19; SRC1 inh: -6; NR5A2 inv ag: -2

What do the screens show for `Cc1cc(N2CCN(CC(C)(C)O)C[C@@H]2C)ccc1N1CCN(Cc2ccccc2)[C@H](C)C1`?
NCOA2 inhibitor: 8; NR2F2 inh: -11

How did CC(Oc1ccc(Cl)cc1Cl)c1nc(-c2ccc(NC(=O)c3ccncc3)cc2)no1 (stereo not drawn) do in these assays?
NCOA3 inh: 22; NCOA2 inhibitor: -12; Gli-Sufu antag: 38; NR2F2 inh: 80*; SRC1 inh: 15; NR5A2 inv ag: 31; Gal4-VP16 ctr: 0; COUP-TFII conf: 32

What do the screens show for `NC(Cc1ccc(Cl)cc1)c1csc(NC(=O)NCCc2ccccc2)n1` (stereo not drawn)?
NCOA3 inh: -13; NCOA2 inhibitor: 3; NR2F2 inh: -9; SRC1 inh: 15; NR5A2 inv ag: -14

How did Cc1c(NC(=O)COC(=O)C23CC4CC(CC(O)(C4)C2)C3)c(=O)n(-c2ccccc2)n1C do in these assays?
NCOA3 inh: 13; NCOA2 inhibitor: 41; Gli-Sufu antag: -14; NR2F2 inh: 45*; SRC1 inh: -4; NR5A2 inv ag: 3; Gal4-VP16 ctr: -8; COUP-TFII conf: 5

How did COCCNC(=S)N(C)[C@H]1C[C@H]2c3[nH]c4ccccc4c3CCN2C(=O)[C@H]1[C@H](C)O do in these assays?
NCOA2 inhibitor: -3; NR2F2 inh: -15

Compound activity as filed in PubChem BioAssay.
